Values joined by “and” are separate entries in the source; they are usually repeats but may differ in a detail not shown here. Equal values may be shown once. Results filed as inconclusive are left out. Some compounds were tested as several samples or in several runs, with calls that do not always agree. Active and inactive are the calls of the source. Calls come from the whole dose curve; as a rule, active = well fitted curve in the direction sought with a large enough effect; inconclusive = small, poorly fitted or top-dose-only effect, or another doubt; inactive = no such curve, though single readings can be large; an effect the other way counts as inactive or inconclusive.
Key:
[1] = Viability qHTS for spleen associated tyrosine kinase inhibitor (SYKi) naive MV4-11 cells (AID 1963823); note: nearly all actives have a fitted effect of over 40% in size
Procedure, shortened: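 In this viability screen, compounds acted on SYK inhibitor naive MV4-11 cells for three days (72 hr, 37 C). Remaining viable cells were measured by CellTiter-Glo luminescence following a 10 min room-temperature development.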

[2] = Viability qHTS for spleen associated tyrosine kinase inhibitor (SYKi) drug resistant MV4-11 cells (AID 1963824); note: nearly all actives have a fitted effect of over 35% in size
Procedure, shortened: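 SYK inhibitor-resistant MV4-11 AML cells, 500 per well, added to predispensed compounds and incubated 72 hr at 37 C, 5% CO2. Viability measured by CellTiter-Glo luminescence after 10 min at room temperature.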

[3] = Quantitative highthroughput screen to assess conditional lethalithy of NOMO1 cells grown in RPMI1640 with untreated serum (RPMI+s) (AID 1963876); note: nearly all actives have a fitted effect of over 35% in size;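 for Viability: 100% = DMSO wells and 0% = empty wells without cells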
Procedure, shortened: (§1)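 Each medium arm—HPLM with 10% dialyzed FBS, or RPMI1640 with 5 mM glucose and 10% untreated or dialyzed FBS—was screened against an 11-point, 3-fold compound titration for 48 h at 37 °C, with CellTiter-Glo luminescence as endpoint.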

[4] = Quantitative highthroughput screen to assess conditional lethalithy of P12 Ichikawa cells grown in RPMI1640 with untreated serum (RPMI+s) (AID 1963881); details: Potency: viability; note: nearly all actives have a fitted effect of over 35% in size;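 for Viability: series mostly up to about 46 µM; 100% = DMSO wells and 0% = empty wells without cells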
Procedure, shortened: as §1

[5] = Quantitative highthroughput screen to assess conditional lethalithy of SEM cells grown in RPMI1640 with unreated serum (RPMI+s) (AID 1963883); note: nearly all actives have a fitted effect of over 35% in size;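 for Viability: 100% = DMSO wells and 0% = empty wells without cells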
Procedure, shortened: as §1

[6] = Quantitative highthroughput screen to assess conditional lethalithy of SEM cells grown in RPMI1640 with dialyzed fetal bovine serum (RPMI+ds) (AID 1963884); note: nearly all actives have a fitted effect of over 35% in size;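 for Viability: series mostly up to about 46 µM; 100% = DMSO control wells and 0% = empty wells without cells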
Procedure, shortened: as §1

[7] = Cellular viability qHTS for adrenocortical cancer (ACC) cell line SW-13 (AID 1963989); details: SW-13 ACC cells viability, CellTiter-Glo, 48 h; activity (max response): stronger effect = lower value; note: nearly all actives have a fitted effect of over 65% in size;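 for activity (max response): cells grown in serum-free medium with ITS supplement; % is set by controls: 0 for no effect and ±100 for the full control effect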
Procedure, shortened: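 Luminescent ATP read-out (CellTiter-Glo, 20 min at room temperature) measured metabolically competent SW-13 cells after 48 h compound treatment. Final concentrations spanned up to 46 uM; bortezomib served as positive control.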

[8] = Cellular viability qHTS for adrenocortical cancer (ACC) cell line NCI-H295R (AID 1963990); note: nearly all actives have a fitted effect of over 60% in size;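 for activity change, negative = viability loss: 0% = DMSO only wells and -100% = full killing with cytotoxic reference compound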
Procedure, shortened: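 IC50 and maximal efficacy derive from four-parameter logistic modelling of titration curves, with reads scaled between DMSO-only wells (0%) and doxorubicin hydrochloride (100% inhibition). Compounds spanned up to 46 uM over 48 h.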

[9] = Quantitative highthroughput screen to assess conditional lethalithy of P12 Ichikawa cells grown in Human Plasma-Like Medium with dialyzed fetal bovine serum (HPLM+ds) (AID 1963879); details: Potency: viability; note: nearly all actives have a fitted effect of over 35% in size; for Viability: series mostly up to about 46 µM
Procedure, shortened: as §1

[10] = Quantitative highthroughput screen to assess conditional lethalithy of P12 Ichikawa cells grown in RPMI1640 with dialyzed fetal bovine serum (RPMI+ds) (AID 1963880); details: Potency: P12-Ichikawa viability; note: nearly all actives have a fitted effect of over 35% in size;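 for Viability: 100% = DMSO wells and 0% = empty wells on each plate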
Procedure, shortened: as §1

[11] = Quantitative highthroughput screen to assess conditional lethalithy of SEM cells grown in Human Plasma-Like Medium with dialyzed fetal bovine serum (HPLM+ds) (AID 1963882); note: nearly all actives have a fitted effect of over 35% in size; for Viability: series mostly up to about 46 µM
Procedure, shortened: as §1
Potency is the fitted concentration of half-maximal effect.

## Cc1ccc(C(=O)N(CCCN)[C@@H](c2oc3cc(Cl)ccc3c(=O)c2Cc2ccccc2)C(C)C)cc1
[1]
  Potency: 10.5 nM (active)
[2]
  Potency: 8.3 nM (active)
[3]
  Potency: inactive
[4]
  Potency: inactive
[5]
  Potency: inactive
[6]
  Potency: inactive
[7]
  Potency: 0.0141 µM (active)
[8]
  Potency: 0.316 µM (active)

## FC(F)(F)c1ccc(CNc2ccc(Cc3c[nH]c4ncc(Cl)cc34)cn2)cn1
[1]
  Potency: 146 nM (active) and 417 nM (active)
[2]
  Potency: 366 nM (active) and 833 nM (active)
[3]
  Potency: 2.34 µM (active)
[9]
  Potency: 0.295 µM (active)
[10]
  Potency: 3.31 µM (active)
[4]
  Potency: 3.71 µM (active)
[11]
  Potency: 1.86 µM (active)
[5]
  Potency: 0.132 µM (active)
[6]
  Potency: 1.48 µM (active)
[8]
  Potency: inactive

## CCOc1ccc(Nc2nc(-c3c(C)nc4ccccn34)cs2)cc1
[1]
  Potency: 41.1 nM (active) and 33.2 nM (active)
[2]
  Potency: 41.1 nM (active) and 29.5 nM (active)
[3]
  Potency: 0.0833 µM (active)
[9]
  Potency: 0.0469 µM (active)
[4]
  Potency: 0.059 µM (active)
[5]
  Potency: 0.0469 µM (active)
[6]
  Potency: 0.105 µM (active)
[8]
  Potency: 0.708 µM (active)

## COc1cc2c(Nc3ccc(Br)cc3F)ncnc2cc1OCC1CCN(C)CC1
[1]
  Potency: inactive and 820 nM (active)
[2]
  Potency: inactive and 731 nM (active) and 2.95 µM (active)
[3]
  Potency: inactive
[9]
  Potency: inactive
[10]
  Potency: inactive
[4]
  Potency: inactive
[8]
  Potency: inactive and 25.1 µM (active)

## CCCCCCNC(=O)n1cc(F)c(=O)[nH]c1=O
[1]
  Potency: 1050 nM (active)
[2]
  Potency: 934 nM (active)
[3]
  Potency: inactive
[5]
  Potency: 16.6 µM (active)
[7]
  activity (max response): 8.7% (inactive) and -4.78% (inactive)

## c1cncc(CN2CCC(n3ncc4c(N5CCOCC5)nc(-c5ccc6[nH]ccc6c5)nc43)CC2)c1
[1]
  Potency: 1.03 µM (active) and 1.32 µM (active)
[2]
  Potency: 1.84 µM (active) and 1.86 µM (active)
[3]
  Potency: 16.6 µM (active)
[10]
  Potency: 13.2 µM (active)
[4]
  Potency: 13.2 µM (active)
[5]
  Potency: 14.8 µM (active)
[7]
  activity (max response): -29.6% (inactive)
[8]
  Potency: 3.55 µM (active)

## COc1cc2c(cc1-c1c(C)noc1C)ncc1[nH]c(=O)n([C@H](C)c3ccccn3)c12
[1]
  Potency: 206 nM (active)
[2]
  Potency: 259 nM (active)
[3]
  Potency: 3.32 µM (active)
[9]
  Potency: 5.9 µM (active)
[11]
  Potency: 1.87 µM (active)
[5]
  Potency: 1.87 µM (active)
[6]
  Potency: 1.48 µM (active)
[7]
  activity (max response): -16.6% (inactive)

## Cc1cc(Cl)ccc1OCCCC(=O)NO
[1]
  Potency: 14800 nM (active)
[2]
  Potency: 13200 nM (active)
[3]
  Potency: 14.8 µM (active)
[9]
  Potency: 8.33 µM (active)
[10]
  Potency: 1.48 µM (active)
[4]
  Potency: 5.9 µM (active)
[5]
  Potency: 10.5 µM (active)
[6]
  Potency: 9.35 µM (active)
[8]
  Potency: 1.26 µM (active)

## O=C(NC[C@H](O)CO)c1ccncc1Nc1ccc(I)cc1F
[1]
  Potency: 235 nM (active)
[2]
  Potency: 166 nM (active)
[3]
  Potency: 0.469 µM (active)
[9]
  Potency: inactive
[8]
  Potency: 31.6 µM (active)

## CC(=O)OCCN1C(=O)c2c(C)nc3ccc(S(=O)(=O)N4CCOCC4)cc3c2C1=O
[1]
  Potency: inactive
[2]
  Potency: inactive
[3]
  Potency: 0.264 µM (active)
[9]
  Potency: 2.64 µM (active)
[10]
  Potency: 3.32 µM (active)
[11]
  Potency: inactive
[5]
  Potency: inactive
[6]
  Potency: inactive
[7]
  activity (max response): -3.53% (inactive)
[8]
  Potency: inactive

## CC(C)(S)[C@@H](N)C(=O)O
[1]
  viability (% of control): 88.9% [at 4.97 µM] (inactive)
[2]
  viability, % of control: 89% [at 4.97 µM] (inactive)
[3]
  Potency: inactive
[9]
  Potency: inactive
[10]
  Potency: inactive
[4]
  Potency: inactive
[7]
  activity (max response): 0.215% (inactive)
[8]
  activity change, negative = viability loss: -1.21% [at 3.81 µM] (inactive)

## CC(C)(O)c1cc2nc(-c3cnc(N)nc3)nc(N3CCOCC3)c2s1
[1]
  Potency: 580 nM (active)
[2]
  Potency: 1160 nM (active)
[3]
  Potency: 1.87 µM (active)
[9]
  Potency: 0.935 µM (active)
[7]
  Potency: 1.26 µM (active)
[8]
  Potency: 1 µM (active)

## CN(C)c1ccc(C2Nc3ccc4ccccc4c3C3=C2C(=O)CC(C)(C)C3)cc1Br (configuration not stated)
[1]
  Potency: inactive
[2]
  Potency: 14800 nM (active)
[3]
  Potency: inactive
[9]
  Potency: inactive
[4]
  Potency: inactive
[11]
  Potency: inactive
[5]
  Potency: inactive
[6]
  Potency: inactive
[7]
  activity (max response): -5.19% (inactive)
[8]
  Potency: inactive

## N#Cc1c(NC(=O)c2cccc3ccccc23)sc2c1CCCC2
[1]
  Potency: 116 nM (active)
[2]
  Potency: 186 nM (active)
[3]
  Potency: 0.935 µM (active)
[9]
  Potency: 0.59 µM (active)
[4]
  Potency: 0.662 µM (active)
[11]
  Potency: 0.469 µM (active)
[5]
  Potency: 0.418 µM (active)
[6]
  Potency: 0.372 µM (active)
[7]
  Potency: 0.282 µM (active)

## Cc1cnc(C(=O)NCCc2ccc(S(=O)(=O)NC(=O)NC3CCCCC3)cc2)cn1
[1]
  Potency: inactive
[2]
  Potency: inactive
[3]
  Potency: inactive
[11]
  Potency: inactive
[5]
  Potency: inactive
[7]
  activity (max response): -1.95% (inactive) and -7.3% (inactive)
[8]
  Potency: inactive

## COc1cc(C)c(Sc2cnc(NC(=O)c3ccc(CNC(C)C(C)C)cc3)s2)cc1C(=O)N1CCN(C(C)=O)CC1 (configuration not stated)
[1]
  Potency: 5.25 µM (active) and 5.17 µM (active)
[2]
  Potency: 7.42 µM (active) and 8.2 µM (active)
[3]
  Potency: inactive
[9]
  Potency: inactive
[4]
  Potency: inactive
[5]
  Potency: 5.26 µM (active)
[6]
  Potency: 5.26 µM (active)
[7]
  Potency: 17.8 µM (active)
[8]
  Potency: 7.94 µM (active)

— PubChem BioAssay (NCATS)
